Screening results: PubChem, National Center for Advancing Translational Sciences (NCATS)
The sample as a whole holds a higher share of hits than the screen did.
KDM5B inh = KDM5B demethylase inhibition | Q9UGL1 | KDM5B demethylase, FDH-coupled NADH fluorescence (FDH is formaldehyde dehydrogenase) | Potency, µM (titrated, usually from 57.7 µM), usual class: inhibitors | 220,000 compounds, 2.6% hits | AID 1347165; active = well fitted inhibition curve with a large enough effect; also: 0% is about no effect; nearly all actives have a fitted effect of over 70% in size
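KDM5BΔAP (200 nM final) in 50 mM HEPES pH 7.5, 0.01% Tween-20 was preincubated 10 min at RT with compound over a concentration range. Substrate mix (H3K4me3 12.5 µM, α-KG 25 µM, Fe²⁺, ascorbate, NAD⁺, FDH) was added, and NADH fluorescence change over 30 min gave dose-response curves.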
The depositor's hits bear a star; i = inactive. Potency is read from the fitted curve at half-maximal effect.

SMILES	KDM5B inh
CN1CCc2c([nH]c3ccccc23)C12CCN(C(=O)c1cccnc1)CC2	i
Cc1cc(=O)n(CC(=O)Nc2ccc(C(C)C)cc2)c(N2CCc3ccccc3C2)n1	i
CCCn1c(C)cnc1CCNC(=O)c1ccc(OC)nc1	i
Cc1cccc(C)c1-n1nnnc1Sc1nnnn1-c1ccccc1	i
Cn1c(=O)[nH]c(=O)c2c1nc(SCC(N)=O)n2Cc1ccccc1Cl	i
Cc1cn2nc(C(=O)NCc3cc(F)cc(F)c3)cc2c(=O)[nH]1	i
O=C(NC1CC1)c1cc(-c2ccccn2)nc2cc(F)ccc12	i
O=C(NCc1ccc(-c2ncon2)cc1)[C@H]1CCC[C@@H](O)C1	i
COc1cccc(CN[C@@H]2CCC[C@@H](C(=O)NCc3cc(C)on3)CC(=O)N(C)C2)c1	i
CCOc1ccc(CNC(=O)C2CCN(c3nn4c(=O)cc(C)nc4s3)CC2)cc1	i
CN(C)Cc1ccc(-c2cc3c(ccn3Cc3cccnc3)c(C3=CCOCC3)n2)cc1	35.5µM*
Cc1ccc(CN(C)C(=O)c2cc(-c3ccncc3)nc3ccccc23)o1	i
C/C=C/C=C(\NC(=O)c1cccc(C)c1)C(=O)O	i
COc1ccc(-c2noc([C@@H]3CCCN3C(=O)c3ccccn3)n2)cc1	i
Cc1cccc(OCc2cc(=O)n3c(-c4ccccc4)csc3n2)c1C	i
CCOc1cccc(CN2CCC([C@@H]3CNC[C@H]3CO)CC2)c1	i
Cc1cccc(C(=O)Nc2ncc(Cc3ccc(C#N)cc3C(F)(F)F)s2)n1	i
CN(C)c1cccc(C(=O)NCCC2CCN(C(=O)Nc3cc(F)cc(F)c3)CC2)c1	31.6µM*
COc1cc2c(cc1OC)C(C[C@H]1CN(C(=O)Nc3ccc(F)cc3)CC[C@H]1CC(=O)O)=NCC2	28.2µM*
COc1ccc(-c2ccc3nnc(CNC(=O)Cc4cccc(OC)c4)n3n2)cc1	25.1µM*
CC(C)C(=O)Nc1ccc(C2(C(=O)N3CCCCC3)CCCCC2)cc1	i
Cc1cn2nc(C(=O)NCc3ccc(C(F)(F)F)cc3)cc2c(N2CCSCC2)n1	28.2µM*
Cc1cc(-c2nn(-c3ccccc3F)cc2CN2CCCC(O)C2)c(C)s1 (configuration not stated)	i
O=C(NC1CC(c2nnc(CO)n2C2CC2)C1)C1(c2ccccc2)CCCC1 (configuration not stated)	i
Cc1ccc(C(=O)NCCC2=CCCCC2)s1	i
SMILES	KDM5B inh
O=C(CCc1cc(Cl)no1)N1CCc2nc3cc(-c4ccccc4)[nH]n3c(=O)c2C1	7.94µM*
c1cn(CCCNCc2ccc(-n3ccnc3)cc2)cn1	i
Cc1ccc(NC(=O)CSc2nc3cc(C)[nH]c3c(=O)[nH]2)c(Br)c1	i
CCNc1oc(-c2ccc(S(=O)(=O)N(CC)CC)cc2)nc1C#N	i
Cc1ccc2nc(/C(C#N)=C/c3cc(Br)c(O)c(Br)c3)[nH]c2c1	i
O=C(NCc1csc(-c2cnccn2)n1)[C@H]1CCC[C@H](O)C1	28.2µM*
CCN(CC)CCSCCOC(=O)c1oc2ccccc2c1C	i
O=C(NC(c1ccc(F)cc1)c1cccs1)C1CCN(Cc2ccncc2)CC1 (configuration not stated)	i
COc1ccc(CC(=O)NC2CCCN(c3cc(-c4ccc(Cl)cc4)[nH]n3)C2)cc1OC (configuration not stated)	i
COc1ccc(NC(=O)N2CCOC(c3ccc(Cl)cc3)C2)c(C)c1 (configuration not stated)	i
CC(C)NC(=O)CSc1ccccc1C(=O)Nc1ccccc1C(=O)NC1CC1	i
CCc1cc(NCC(c2ccc(C)o2)N2CCOCC2)n2nccc2n1 (configuration not stated)	31.6µM*
O=C(Nc1sc2c(c1C(=O)O)CCCC2)c1cccnc1	i
COc1cccc(NC(=O)Cc2ccc(NC(=O)N3CCCCc4ccccc43)cc2)c1	i
Cc1ccc(S(=O)(=O)N2CCN(C(=O)N(C)C)C2C(C)C)cc1 (configuration not stated)	i
O=C(CCc1ccccc1)OCC(=O)c1ccc2c(c1)OCCCO2	i
O=C(Cn1nc(-c2ccc(F)cc2)c2ccccc2c1=O)N1CCOCC1	i
COc1ccc(-c2cnc3n[nH]c(-c4ccc(F)cc4C)c3n2)cn1	28.2µM*
CC(C)CNc1ccc2c(n1)C(C)(C(=O)NCc1ccco1)CN(Cc1ccccc1)C2 (configuration not stated)	i
Clc1ccccc1-c1nc(CSc2nnc(C3COc4ccccc4O3)o2)no1 (configuration not stated)	i
Cn1nccc1-c1ncc2c(n1)OCCN(Cc1ccccc1)C2=O	i
Cc1nc2ccc(C(=O)OCC(=O)N3CCCCC3)cc2nc1C	i
C=C(C)Cn1c(SCC(N)=O)nc2c1c(=O)n(C)c(=O)n2C	i
CCCc1noc(-c2cccn3c(CNC(=O)C4CC4)nnc23)n1	25.1µM*
